# A selection: hits, their analogues and other compounds. The true share with any hit is near 4%.
# CF NFkB block – inhibitors of cystic fibrosis induced NF-kB; KKLEB NF-kB-GFP reporter, PAF-induced, GFP fluorescence overnight; inhibition, % at 5 µM; actives 0.86% (n = 360,000); AID 588850;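 active = at least 50% inhibition at 5 µM, scaled per plate between neutral and stimulator controls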;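 note: PAF is a Pseudomonas aeruginosa culture filtrate used as stimulus; plate controls were PAF-stimulated DMSO wells for no effect and unstimulated DMSO wells for full effect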
# Peg3 promoter – Peg3 promoter activity inhibition. HeLa PEG-Prom luciferase reporter, luminescence, overnight. inhibition, % at 20 µM. actives 1.7% (n = 360,000);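 active = inhibition of at least 50% at 20 µM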
# HIF-2a inh – blocks HIF-2a reporter activity. actives 0.72% (n = 360,000). 786-0 RCC cells HIF-2a reporter, luciferase luminescence, overnight. inhibition, % at 18.8 µM. AID 624352;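 active = inhibition of the luminescence signal of 40% or more relative to plate controls, in a single-dose primary screen at 18.75 µM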
# TWEAK Fn14 block – inhibitors of TWEAK-Fn14 interaction signaling. TWEAK-stimulated Fn14 reporter cells, luciferase luminescence, 8 h. inhibition, % at 10 µM. actives 2% (n = 360,000); in the data active = inhibition above about 50%
# TROY NFkB inh – blocks TROY-dependent signaling in reporter cells; Q293 LMP1-TROYcd NF-kB luciferase reporter, 4 h; inhibition, % at 10 µM; actives 0.98% (n = 360,000);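 active = compounds whose plate-normalised and pattern-corrected inhibition of the luciferase reporter signal at the single screening dose is 50% or more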
# KKLEB tox – counter-screen for CF NF-kB inhibitors: cytotoxicity; KKLEB CF airway cells viability, ATPlite luminescence, overnight; stronger effect = lower value; cells stimulated with P. aeruginosa culture filtrate; activity change (cytotoxicity), % at 5 µM; actives 0.36% (n = 360,000);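 active = corrected activity change at or below -50% at 5 µM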
# Starred values were filed as active, the others as inactive; . = not tested or not shown.
SMILES,CF NFkB block,Peg3 promoter,HIF-2a inh,TWEAK Fn14 block,TROY NFkB inh,KKLEB tox
COc1cc(N(C)C)ccc1C=c1c2ccccc2n2c1cc(-c1ccccc1)[n+]2C,-64,100*,90*,88*,58*,-26
CCOC(=O)N1CCN(C/C(Cl)=C/c2ccccc2)CC1,9,-78,-125,-16,-27,-1
CCOc1ccc(N=Nc2ccc(O)c3ncccc23)cc1,-38,22,7,-52,-9,7
Cc1c(/C=N/NC(=O)c2ccc(O)cc2)c2ccccn2c1C(=O)c1ccc(F)cc1,-2,-2,-53,54*,-4,-4
O=S(=O)(Nc1cc(Cl)ccc1-n1cncn1)c1cc(Br)ccc1Br,39,35,-7,46,58*,12
O=C(Oc1c(Cl)cc(Cl)c2cccnc12)c1cccc([N+](=O)[O-])c1,13,54*,15,-45,25,13
O=C(O)C1OC(C(=O)O)C(C(=O)O)C1C(=O)O (stereo not drawn),-22,-28,6,8,-4,17
O=C(NCCC(=O)N1CCCC(C(F)(F)F)C1)c1ccccc1Cl (stereo not drawn),-16,-9,2,1,8,7
O=C1CCCC2=C1C(c1cccc(O)c1)C1=C(N2)c2ccccc2C1=O (stereo not drawn),-13,25,17,12,6,2
COc1ccc(C(CNC(=O)c2ccc(S(=O)(=O)N3CC(C)CC(C)C3)cc2)N(C)C)cc1 (stereo not drawn),19,71*,-1,6,-4,-17
COc1ccc(NC(=O)/C(Cl)=C(/Cl)S(=O)Cc2ccc(Cl)cc2)cn1 (stereo not drawn),87*,104*,97*,101*,90*,-88*
Nc1nc(=S)c2[nH]cnc2[nH]1,2,63*,13,25,-11,-6
COc1cccc(CNc2ccc3[nH]c(=O)[nH]c3c2)c1OCc1ccccc1F,-25,15,4,8,-11,-10
N=C1/C(=C/c2cccn2Cc2ccc(Cl)cc2)C(=O)N=C2SC=CN12,34,24,-6,-18,-17,-50*
N/C(=N\OC(=O)c1ccc2ccccc2c1)c1ccccn1,19,111*,26,96*,86*,-68*
CC(C)COc1ccc(-c2nnc(-c3ccco3)o2)cc1,-20,-74,-75,57*,-12,1
CC(=O)/C=C/c1ccc2ccccc2n1,33,103*,34,64*,-7,-10
CCCCCCCCN1C(=O)[C@H](CC(=O)NCCCC)C[C@@]2(C(=O)OC)CC(C)(C)CC=C12,.,.,12,.,.,.
Cc1ccccc1C(N)c1ccncc1 (stereo not drawn),20,7,10,5,13,1
O=C(O)c1ccccc1CSc1ccccn1,-36,3,15,10,-13,-10
COc1ccc(C(=O)CC(Nc2ccc([N+](=O)[O-])cc2)c2ccc(Cl)cc2)cc1 (stereo not drawn),4,25,-39,53*,11,-16
NS(=O)(=O)c1ccc(CNC(=O)c2ccc(C(=O)c3ccccc3)cc2)cc1,21,4,-8,-14,-3,-9
CN1C(=O)C2(Oc3ccccc3C3CC(c4ccccc4)=NN32)c2ccccc21 (stereo not drawn),-20,-165,-172,81*,-43,9
COC(=O)[C@@]1(Cc2ccc(F)cc2)[C@H]2C(CC(=O)C(=O)N3CCCC3)C(=O)C[C@H]2CN1C(=O)c1ccccc1 (stereo partly drawn),.,.,14,1,-15,.
COc1ccc(CNC[C@H]2O[C@@H](n3cnc4c(N)ncnc43)[C@H](O)[C@@H]2O)cc1OC,7,-2,7,-22,2,12
SMILES,CF NFkB block,Peg3 promoter,HIF-2a inh,TWEAK Fn14 block,TROY NFkB inh,KKLEB tox
CC[C@@H](NS(=O)(=O)c1ccc(C)cc1)C(=O)Oc1ccc2c3c(c(=O)oc2c1)CCC3,-8,0,12,-12,34,6
FC(F)(F)c1cc(CCN2C(=S)NC[C@@H]2Cc2ccccc2)cc(C(F)(F)F)c1,15,0,-1,9,13,-38
Cc1cccc(NC(c2ccc(O)cc2)c2ccc3ccc(C)nc3c2O)n1 (stereo not drawn),46,42,55*,14,8,-14
Cc1cc(C(=O)COC(=O)c2cc(O)c3ccccc3c2O)c(C)n1CC1CCCO1 (stereo not drawn),8,-21,-6,79*,-16,8
Cn1cc(C(=O)N/N=C/c2ccc(Br)c([N+](=O)[O-])c2)c2ccccc21,-2,52*,34,14,18,8
COCCNC(=O)/C(C#N)=C/c1ccc(O)cc1,-4,-14,-10,-28,-19,-7
CC1(C)OC2COC(c3[nH]nc4c(=O)[nH]c(=O)[nH]c34)C2O1 (stereo not drawn),13,-7,-3,-8,-12,-7
CCOC(=O)[C@]12CCC=C1N(Cc1ccc(Cl)cc1Cl)C(=O)[C@H](CC(=O)NCc1ccccc1)C2,.,.,-4,19,13,.
CCCN(CCC)c1nc(Cl)nc(NCc2ccco2)n1,11,10,26,75*,7,-16
C/C=C(\C)C(=O)OC1CC(C)(C)C[C@H]2C3=CC[C@@H]4[C@@]5(C)CCC(O[C@@H]6O[C@@H](C(=O)O)[C@@H](O)C(O[C@@H]7OC[C@H](O)[C@@H](O)[C@@H]7O[C@@H]7OC(CO)C(O)[C@@H](O)[C@@H]7O)C6O[C@@H]6OC(CO)C(O)C(O)C6O)[C@@](C)(CO)[C@@H]5CC[C@]4(C)[C@]3(C)CC(O)[C@@]12CO (stereo partly drawn),7,60*,6,1,-13,0
O=C(CN1CCOCC1)Nc1ccc2c(c1)CCC2,-14,-52,-48,-17,-15,14
O=C(Nc1ccccc1Oc1ccccc1)c1cc([N+](=O)[O-])ccc1Cl,-13,37,29,54*,-17,-23
OC(CNCCC1C=Nc2ccccc21)Cn1c2ccc(Cl)cc2c2cc(Cl)ccc21 (stereo not drawn),31,102*,14,74*,49,-30
O=C(/C=C/Nc1ccccc1F)c1ccc(Br)cc1,-18,-254,-127,45,-7,-10
O=C(CCCN1C(=O)/C(=C/c2cccs2)SC1=S)Nc1cccnc1,11,14,25,-14,11,-2
COP(C)(=O)c1c(C)nn(-c2ccccc2)c1C (stereo not drawn),-18,-5,13,69*,.,17
O=C(c1ccco1)N1CCN(c2ncnc3c(-c4ccc(Cl)cc4)nsc23)CC1,-2,-32,-24,61*,63*,-3
CCS(=O)(=O)c1ccc(OC)c(N=Nc2ccc(O)c3ncccc23)c1,2,-2,16,4,-7,7
Cc1sc2ncnc(N3CCC(C(=O)N(C)CC(=O)Nc4cccc(F)c4)CC3)c2c1C,40,34,11,65*,41,-8
COc1ccc(-c2ccc(CN3C(C)C(=O)N(Cc4cn(CCC5OCCO5)nn4)CCS3(=O)=O)cc2)cn1 (stereo not drawn),2,15,-2,-11,-6,10
COC1C=CC=C(C)C(=O)NC2=CC(=O)C(N)=C(CC(C)CC(OC)C(O)C(C)C=C(C)C1OC(N)=O)C2=O (stereo not drawn),64*,64*,-45,70*,18,17
O=C(Nc1cccc(OCC(=O)N2CCOCC2)c1)c1cccc([N+](=O)[O-])c1,-16,12,3,24,10,3
COC(=O)c1ccc(CN2C(=O)NC3(CCCCC3C)C2=O)o1 (stereo not drawn),-16,18,12,53*,.,10
CC(C)c1ccc(C2OCC(C)([N+](=O)[O-])CO2)cc1 (stereo not drawn),21,-71,-97,-27,-43,-1

# Screens deposited in PubChem BioAssay by Sanford-Burnham Center for Chemical Genomics.
